Rows were chosen to be rich in hits. Some 1.7% of all compounds tested hit in one or more screens of this group.
IDH1 R132H inh: human IDH1 R132H inhibition; IDH1-R132H enzyme, NADPH consumption, diaphorase/resazurin fluorescence; AID 602179; O75874; Potency, µM (series often up to 76.6 µM), hits mostly inhibitors; 390,000 tested, 0.093% active; also: nearly all actives have a fitted effect of over 65% in size
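IDH1-R132H (0.5 ug/mL dispensed) in pH 7.5 Tris buffer was preincubated 30 min with compound, then given a substrate mix of 0.016 mM NADPH and 2 mM alpha-KG for 80 min at room temperature; remaining NADPH was read by diaphorase/resazurin fluorescence.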
GRP78 ERSR act: induces the endoplasmic reticulum stress response in human glioma cells. AID 602332. 420,000 tested, 0.02% active. Potency, µM, hits mostly activators. U87-MG GRP78 promoter luciferase reporter, 16 h; also: series mostly up to about 76 µM; nearly all actives have a fitted effect of over 35% in size
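Stably transfected U87-MG glioma cells carrying a GRP78-based luciferase sensor; 16 h compound incubation. Luminescence end-point read 10 min after Bright-Glo addition at room temperature.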
TrxR1 inh: inhibitors of rat thioredoxin reductase 1; recombinant rTrxR1, NADPH fluorescence consumption, selenite substrate; Potency, µM (series often up to 114 µM), most hits filed as inhibitors; 390,000 tested, 1% active; also: nearly all actives have a fitted effect of over 65% in size
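Rat TrxR1 (90 nM in the dispensed reagent) was pre-reduced with 400 uM NADPH for 5 min at room temperature, then incubated with compound for 15 min. After 400 uM selenite was added, NADPH fluorescence (Ex 340/Em 450 nm) was followed for 8 min.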
ALOX12 inh: blocks human arachidonate 12S-lipoxygenase | P18054 | purified 12hLO, xylenol orange hydroperoxide absorbance | Potency, µM (top dose mostly 108 µM), actives largely listed as inhibitors | 580,000 tested, 1.1% active
Target sequence (P18054 whole entry, looked up): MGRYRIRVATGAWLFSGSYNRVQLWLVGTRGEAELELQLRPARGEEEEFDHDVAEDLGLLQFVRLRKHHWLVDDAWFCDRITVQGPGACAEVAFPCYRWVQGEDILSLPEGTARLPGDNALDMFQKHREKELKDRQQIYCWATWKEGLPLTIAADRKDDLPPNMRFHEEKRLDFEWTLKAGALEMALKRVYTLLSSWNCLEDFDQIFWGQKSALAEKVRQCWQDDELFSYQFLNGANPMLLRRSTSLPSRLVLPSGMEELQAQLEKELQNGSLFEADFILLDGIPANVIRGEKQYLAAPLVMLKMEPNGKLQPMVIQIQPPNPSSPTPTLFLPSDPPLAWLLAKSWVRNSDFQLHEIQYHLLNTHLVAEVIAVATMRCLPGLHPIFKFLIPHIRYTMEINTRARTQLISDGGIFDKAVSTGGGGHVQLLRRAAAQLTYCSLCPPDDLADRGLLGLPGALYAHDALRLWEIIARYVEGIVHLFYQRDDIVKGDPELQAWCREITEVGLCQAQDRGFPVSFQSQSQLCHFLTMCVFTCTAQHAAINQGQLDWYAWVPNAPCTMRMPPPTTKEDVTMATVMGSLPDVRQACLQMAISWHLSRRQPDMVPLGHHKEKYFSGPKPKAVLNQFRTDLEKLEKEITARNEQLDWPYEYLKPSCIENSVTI
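Purified human 12hLO (150 nM final) in 25 mM Hepes, 0.01% Triton X-100, pH 7.0 was preincubated 15 min at room temperature with compound. Then 40 uM arachidonic acid was added, 30 min. Hydroperoxide was read by Fe-XO absorbance ratio 573/405 nm.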
Apoferritin bind: candidate novel general anesthetic via apoferritin binding. apoferritin/1-aminoanthracene competitive binding, fluorescence. P02791. 350,000 tested, 0.074% active. AID 485281. Potency, µM (series often up to 77.5 µM), most hits filed as inhibitors; also: nearly all actives have a fitted effect of over 20% in size
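Concentration-response curves derived by four-parameter Hill fitting of normalized fluorescence, where compounds displaced 1-AMA from 10 uM horse apoferritin following a brief 10 min room-temperature incubation; propofol titration acted as positive control.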
TrxR1 substrate: rat thioredoxin reductase 1 substrate activity; O89049; 390,000 tested, 0.01% active; AID 588456; purified TrxR1 substrate turnover, NADPH consumption readout; Potency, µM (highest dose often 114 µM); also: nearly all actives have a fitted effect of over 50% in size
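Rat TrxR1, dispensed at 90 nM, was prereduced with 400 uM NADPH (final) for 5 min at ~22 deg C, then incubated with compound 15 min before 400 uM selenite. A first-read NADPH fluorescence drop versus no-compound background flagged substrates.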
Hits are given with their value; – = inactive; ? = inconclusive; · = no result given; [ ] = another dose, or the depositor's remark. Calls follow the shape of the dose curve; as a rule, active = well fitted curve in the direction sought with a large enough effect; inconclusive = small, poorly fitted or top-dose-only effect, or another doubt; inactive = no such curve, though single readings can be large; an effect the other way counts as inactive or inconclusive.

SMILES	IDH1 R132H inh	GRP78 ERSR act	TrxR1 inh	ALOX12 inh	Apoferritin bind	TrxR1 substrate
COc1cc(OC)cc(C(=O)NCc2cc(=O)n3nc(-c4ccccc4)sc3n2)c1	·	·	·	–	·	·
CC(=O)c1cccc(NC(=S)NC(=O)c2cncc(Br)c2)c1	–	–	22.4µM	–	–	–
O=C(CSc1nnc(-c2ccc(F)cc2)c2ccccc12)Nc1ccccc1	–	–	–	–	–	–
S=c1nccc(-c2ccc(Cl)cc2)[nH]1	–	–	?	13µM	–	–
NC(=S)NN=C1CCCCCCCCCC1	–	–	?	45µM	·	–
COCCNC(=O)CSc1cc(C)c2cc(C)cc(C)c2n1	·	·	·	–	·	·
CSc1cccc(NC(=O)N2CCC3(CCC(=O)N(C4CC4)C3)CC2)c1	·	·	·	–	·	·
Cc1cc(-c2ccc(S(=O)(=O)Nc3ccccc3F)s2)on1	–	–	–	–	–	–
COC(=O)c1ccc(/C=C/c2nc3ccc(OC)cc3s2)cc1	·	·	·	–	·	·
Cc1ccc(/C=C/C(=O)c2cc(Cl)ccc2O)cc1	·	·	·	–	·	·
O=C(/C=C/c1ccc(Cl)cc1)c1cc(Cl)cc(Cl)c1O	·	·	·	3.5µM	·	·
Cc1cccc(CNc2ccnc(-c3ccoc3)n2)c1	·	–	·	20µM	–	·
Cc1ccc(OCC(=O)Nc2cc(Cl)ccc2-n2cncn2)c(C)c1	–	–	·	–	·	·
COCC1CN(C)CC12CCN(C(=O)CC1=CCCCC1)CC2 (centres undefined)	·	·	·	–	·	·
COc1ccc(N/C=C2\CCOC2=O)cc1	–	–	–	–	–	–
CC1C/C(=C/c2ccncc2)C(=O)/C(=C/c2ccncc2)C1 (centres undefined)	?	–	14µM	–	–	–
Fc1ccc(N/N=C2/CCSc3sccc32)c(F)c1	–	–	?	35µM	–	–
CCN(CC)CCNC(=S)NC(=O)c1cn(-c2ccccc2)nc1-c1ccc(OC)cc1	–	–	–	45µM	–	–
Cc1nn(CC(=O)Nc2ccc(C(C)C)cc2)c2ccccc12	·	·	·	–	·	·
Cc1nn(-c2ccc(F)cc2)c(Oc2ccccc2F)c1CCC(=O)NCC1CC1	·	·	·	–	·	·
CN1C(=O)N(c2ccc(Cl)c(Cl)c2)C(C)(O)CC1(C)C (centres undefined)	·	·	·	–	·	·
COc1ccc(-c2cc(=O)oc3c(O)c(O)ccc23)cc1	–	–	–	1.1µM	–	–
Cc1ccc(Nc2c3c(nc4nncn24)CCC3)cc1	·	·	–	–	–	–
Cc1cccc(NC(=O)N2CCC(N3CCN(Cc4ccccn4)C(=O)C3=O)CC2)c1C	·	·	·	–	·	·
CC(=O)Nc1ccc(CN2CC3(C2)C(=O)Nc2ccccc23)cc1	·	·	·	–[6.33 µM]	·	·
SMILES	IDH1 R132H inh	GRP78 ERSR act	TrxR1 inh	ALOX12 inh	Apoferritin bind	TrxR1 substrate
O=C1/C(=C/c2ccc(OC(F)F)cc2)CCc2ccccc21	·	·	·	–	·	·
CC(C)(C)n1nnnc1C(c1cc2ccccc2o1)N(CCC#N)Cc1ccccc1 (centres undefined)	·	·	·	–	·	·
S=c1[nH]nc(-c2ccncc2)n1/N=C/C=C/c1ccco1	–	–	?	?	–	–
CCCC(C(=O)Nc1c(C)cccc1C)N1C(=O)C(=O)c2ccccc21 (centres undefined)	·	·	·	6.3µM	·	·
Cc1ccc(-c2nn(-c3cccc(F)c3)cc2CN2CCN(c3ccccn3)CC2)o1	–	–	?	8.91µM	–	–
CC(C)C(=O)N1Cc2ccccc2CC2(CCCN(CC3CCCCC3)C2)C1 (centres undefined)	·	·	·	–	·	·
CN(Cc1ccc(F)cc1)C(=O)c1ccc(C(F)(F)F)cc1	·	·	·	–	·	·
CCc1ccc2cc(-c3ccc(C)c(C)c3)cn2c1	·	·	·	25.1µM	·	·
CCOC(=O)c1c(N2C(=O)CC(Sc3ccccc3C(=O)O)C2=O)sc2c1CCCC2 (centres undefined)	–	–	–	16µM	–	–
O=C(NC(=S)NC1C2CC3CC(C2)CC1C3)c1ccccc1 (centres undefined)	–	–	50µM	?	?	–
COC(=O)CNC(=O)CSc1nc2ccccc2nc1C	·	·	·	–	·	·
CCCc1nc(NCc2nc(Cc3cccs3)no2)c2cnn(C)c2n1	·	·	·	–	·	·
Nc1ccccc1Nc1ccccc1	–	–	–	?	–	–
Cc1cc(C)cc(C(=O)NC(=S)Nc2cccnc2)c1	–	–	45µM	–	–	–
CC(=C/c1ccccc1)/C=N/n1c(-c2ccncc2)n[nH]c1=S	–	–	–	13µM	–	–
CC1CCC2C(=O)OC(CO)CN2C1c1ccc(Br)cc1 (centres undefined)	·	–	·	·	–[15.3 µM]	·
CC(C)(Oc1ccc(Cl)cc1)C(=O)NC1=NN(c2ccccc2)C(=O)C1	–	–	–	50.1µM	–	–
COC(=O)Cc1nnc(SCC(=O)Nc2ccccc2)c2ccccc12	–	–	50µM	–	–	–
Cc1ccc(C)c(C(=O)CSc2nc3ccccc3o2)c1	·	·	·	–	·	·
O=C(c1ccc(F)cc1)c1ccc(N2CCCC2)cc1	–	–	–	32µM	–	–
CCOc1ccc(C(=O)N2CCC3(CC2)NC(=O)N(c2ccc(F)cc2)N3)cc1	·	·	·	2.2µM	·	·
COC(=O)c1cc(-c2ccc(C)o2)nc2ccccc12	–	–	31.6µM	6.31µM	–	–
CC(C)NC(=O)N1C[C@@H](F)[C@@H](OCc2nc3ccccc3o2)C1	·	·	·	–	·	·
O=C1CCCC2=C1C(c1ccc(Cl)c(Cl)c1)C1=C(CCCC1=O)O2	·	·	·	–	·	·
CC(=C/C(=O)O)/C=C/c1ccco1	–	–	28µM	?	–	–
SMILES	IDH1 R132H inh	GRP78 ERSR act	TrxR1 inh	ALOX12 inh	Apoferritin bind	TrxR1 substrate
CN1CC2(CCN(C(=O)c3ccc(C#N)cc3)CC2)CC1C(=O)N1CCOCC1 (centres undefined)	·	·	·	–	·	·
CSc1oc(-c2ccco2)nc1S(=O)(=O)c1ccccc1	–	–	–	35µM	–	–
COc1cccc2cc(C(=O)C3=C(O)C(=O)N(c4cc(C)on4)C3c3cccs3)oc12 (centres undefined)	–	–	50µM	?	?	–
Cn1c(=O)[nH]c2cc(-c3noc(-c4ccc(F)cc4)n3)ccc21	–	–	–	–	–	–
O=C(/C=C/Sc1ccccc1)c1ccc(Cl)cc1	–	–	39.8µM	–	–	–
NC(=S)N/N=C/c1ccc(-c2cc(Cl)cc(Cl)c2)o1	–	–	?	40µM	?	–
CS(=O)(=O)N(CC(=O)N1CCN(c2ccccc2)CC1)c1cccc(Br)c1	–	–	–	28.2µM	–	–
Cc1cc(C)cc(NC(=S)Nc2ccc(Cl)c(Cl)c2)c1	–	–	–	40µM	?	–
CCCN(CC(=O)Nc1ccccc1OC)C(=O)c1cc(-c2ccccc2)nn1-c1ccccc1	–	–	–	44.7µM	·	–

Source: PubChem BioAssay (National Center for Advancing Translational Sciences (NCATS))
